Screening data as filed in PubChem BioAssay.
Peg3 promoter: reduces Peg3 promoter-driven luciferase expression in HeLa; HeLa PEG-Prom luciferase reporter, luminescence, overnight; inhibition, % at 20 µM; 360,000 tested, 1.7% active; AID 588405;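 active = inhibition of at least 50% at 20 µM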
CF NFkB inh: cystic fibrosis NF-kB activation inhibition; KKLEB NF-kB-GFP reporter, PAF-induced, GFP fluorescence overnight; inhibition, % at 5 µM; 360,000 tested, 0.86% active; AID 588850;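 active = at least 50% inhibition at 5 µM, scaled per plate between neutral and stimulator controls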;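 also: PAF is a Pseudomonas aeruginosa culture filtrate used as stimulus; plate controls were PAF-stimulated DMSO wells for no effect and unstimulated DMSO wells for full effect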
Shn3 inh set2: reduces Shn3 3'UTR luciferase signal in osteoblasts | Clone20 osteoblast Shn3 3'UTR firefly luciferase, 24 h | inhibition, % at 12.5 µM | 360,000 tested, 0.52% active | AID 588674;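 active = mean inhibition of at least 75% with every replicate also reaching 75%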;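 also: 0% = median of neutral control wells and 100% = pilot-screen positive control compound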
HIF-2a inh: blocks HIF-2a reporter activity; 786-0 RCC cells HIF-2a reporter, luciferase luminescence, overnight; inhibition, % at 18.8 µM; 360,000 tested, 0.72% active; AID 624352;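 active = inhibition of the luminescence signal of 40% or more relative to plate controls, in a single-dose primary screen at 18.75 µM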
TRPM1 prom inh: inhibitors of MITF-driven TRPM1 promoter in melanoma cells; SK-MEL-5 TRPM1 promoter luciferase, 24 h; inhibition, % at 12.5 µM; 330,000 tested, 0.83% active; AID 488899;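 active = mean inhibition across replicates of 60% or more, whatever share of single replicates reaches that level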
KKLEB cytotox: reduces viability of KKLEB cystic fibrosis airway cells | KKLEB CF airway cells viability, ATPlite luminescence, overnight; active compounds read low; cells stimulated with P. aeruginosa culture filtrate | activity change (cytotoxicity), % at 5 µM | 360,000 tested, 0.36% active;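 active = corrected activity change at or below -50% at 5 µM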
Mdm2-MdmX confirm: Mdm2/MdmX (human) interaction inhibition, confirmed; shares compounds with HIF-2a inh; SaOS-2 split-luciferase Mdm2/MdmX complementation, luminescence; inhibition, % at 8 µM; 740 tested, 99% active;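 active = mean inhibition of the luminescence signal across two replicates at or above 26 percent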
HIF-2a inh conf: HIF-2a inhibition, single concentration confirmation | 786-0 RCC cells, HIF-2a luciferase reporter luminescence, overnight | shares compounds with HIF-2a inh | inhibition, % at 18.8 µM | 1,800 tested, 56% active | AID 651580;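 active = mean inhibition across four replicates of at least 40 percent at the single tested concentration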
HIF-1a counter: inhibits HIF-1a reporter, a counter-screen for HIF-2a inhibitors. 1,800 tested, 72% active. shares compounds with HIF-2a inh. MiaPaCa-2 HIF-1a luciferase reporter, desferoxamine, overnight. inhibition, % at 18.8 µM;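 active = mean inhibition of the reporter signal across four replicates at the single tested dose of 50% or more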
* = called active by the depositor; nt = not tested or not shown. Hits are enriched below; roughly 2.7% of the tested compounds scored in any of these assays.

SMILES	Peg3 promoter	CF NFkB inh	Shn3 inh set2	HIF-2a inh	TRPM1 prom inh	KKLEB cytotox	HIF-2a inh conf	HIF-1a counter	others
N#CC1=C(N)SC(N)=C(C#N)C1c1ccnc2ccccc12	0	-7	2	16	19	3	nt	nt
O=C1C=CC(=O)N1CCNc1ncc(C(F)(F)F)cc1Cl	108*	60*	86*	35	27	-23	nt	nt	Mdm2-MdmX confirm=103*
O=C(NCc1ccc(Cl)c(Cl)c1)c1cc(C2CCCCN2C(=O)c2ccccn2)on1 (stereo unspecified)	-3	-22	-5	21	nt	8	nt	nt
CC(=O)Nc1cc(-c2ccoc2)cn2c(-c3ccccc3)cnc12	-7	-21	-8	7	nt	-10	nt	nt
COc1ccc(NC(=O)CSc2nc(C)c3c(c2C#N)CCCC3)cc1	-22	5	12	0	-4	8	nt	nt
N#Cc1ccc(-c2cccc3nccn23)cc1	-9	-12	13	3	nt	10	nt	nt
FC(F)(F)c1cccc(Sc2nc(-c3ccccc3)nnc2C(F)(F)F)c1	36	10	nt	44*	35	-1	6	70*
S=C(N/N=C/c1ccc2ncccc2c1)Nc1ccccc1	-27	-1	20	48*	21	10	-24	63*
Oc1cccc2ccc(Nc3ccccn3)nc12	102*	60*	79	95*	86*	-67*	79*	105*	Mdm2-MdmX confirm=103*
Cc1ccc(C(=O)Nc2cccc(NC(=O)c3cccs3)c2)c(C)c1	-32	13	1	-37	10	-5	nt	nt
CC(=O)c1ccc(NC(=O)c2cnn3ccccc23)cc1	25	-25	80	75*	nt	15	86*	47
Nc1nnnn1/N=C/C=C/c1ccccc1	-89	14	-18	-106	-13	-10	nt	nt
O=C(Nc1ccc(F)cc1)Nc1cc(OCC(F)(F)F)cc(OCC(F)(F)F)c1	41	46	90*	13	81*	-35	nt	nt	Mdm2-MdmX confirm=93*
COCCNC(=O)C1(C)CCCN(C(=O)c2ccc(N(C)C)cc2)C1 (stereo unspecified)	7	-3	-10	15	nt	-1	nt	nt
Cc1nc2cc(-c3ccc(Cl)cc3)nn2c(C)c1CCC(=O)NCc1ccco1	-54	-8	59	81*	40	-4	87*	48
CCOC(=O)c1cccc(NC(=O)Nc2ccc(OCC)cc2)c1	-136	-14	3	62*	-30	1	61*	-17
N#C/C(=C\C=C\c1ccccc1[N+](=O)[O-])C(=O)NCc1ccccc1	105*	-35	-18	81*	69*	-2	61*	102*
COC(=O)[C@]12CCCCC=C1N(CCc1ccc(OC)c(OC)c1)C(=O)[C@H](CC(=O)NCc1cccs1)C2	nt	nt	nt	1	nt	nt	nt	nt
CCN1CCN(c2cc3c(cc2F)c(=O)c(S(=O)(=O)c2ccccc2)cn3C)CC1	5	-5	-11	3	7	3	nt	nt
O=C(NC1CCCCC1)C(c1ccncc1)n1c(=O)c(-c2cc3ccccc3[nH]2)nc2ccccc21 (stereo unspecified)	nt	nt	nt	-76	nt	nt	nt	nt
CC(C)CNC(=O)C1(C)CCCN1C(=O)c1cccnc1 (stereo unspecified)	-2	2	0	13	nt	5	nt	nt
CCOC(=O)C1(C)CCCCCN1C(=O)/C=C/c1ccccc1 (stereo unspecified)	-2	-4	10	14	nt	5	nt	nt
COc1ccc(OCc2n(CC(=O)OC3CC(C)CCC3C(C)C)c3ccccc3[n+]2C)cc1 (stereo unspecified)	100*	64*	-3	95*	82*	-53*	-5	103*	Mdm2-MdmX confirm=102*
OC1c2c(F)cccc2N=C2CCCCN21 (stereo unspecified)	-7	17	-3	-10	nt	5	nt	nt
CC(C)C[C@@H](CN1CCC[C@@H]1CN1C(=O)C(=O)NC[C@@H]1Cc1ccccc1)N1C[C@H](Cc2ccccc2)N(CC2CCCCCC2)C(=O)C1=O	55*	0	-15	80*	7	10	8	105*
SMILES	Peg3 promoter	CF NFkB inh	Shn3 inh set2	HIF-2a inh	TRPM1 prom inh	KKLEB cytotox	HIF-2a inh conf	HIF-1a counter	others
CCOC(=O)COc1ccc(S(=O)(=O)N2CCc3ccccc3C2)cc1	8	16	-7	44*	-8	-10	15	-2
Cc1ccccc1C(=O)N1CCC(C(=O)N2CCN(c3ncccn3)CC2)CC1	4	9	7	6	-5	4	nt	nt
O=C(O)c1cccc(NC(=S)NC(=O)c2ccc3ccccc3c2)c1	25	-10	15	74*	40	18	76*	-26
O=C(/C(=C/c1ccc(Cl)cc1)c1nc2ccccc2[nH]1)c1cccs1	106*	98*	88*	93*	95*	-61*	nt	nt	Mdm2-MdmX confirm=102*
COC(=O)c1cccc(-c2noc(-c3ccccc3F)n2)c1	-291	-13	-29	52*	-15	-3	65*	-107
CN(C(=S)NC(=O)c1ccccc1)C1CCCCC1	29	-21	-8	50*	-3	-12	0	13
C[C@@H]1CN([C@@H](C)CO)S(=O)(=O)c2ccc(-c3ccccc3)cc2O[C@@H]1CN(C)Cc1ccccc1C(=O)O	-3	4	-23	4	nt	-2	nt	nt
O=[N+]([O-])c1ccc(NC(=S)NCCc2ccc(Cl)cc2)cc1	8	29	-1	-21	4	-38	nt	nt	Mdm2-MdmX confirm=97*
Cc1[nH]nc2c1C(c1cc(Br)cs1)C(C#N)=C(N)O2 (stereo unspecified)	20	60*	-12	43*	33	-14	40*	92*
O=C1C=CC(=O)N1c1ccccc1N1C(=O)C=CC1=O	97*	61*	94*	77*	94*	-15	56*	-2
CCOc1ccc2nc(SCc3ccc(CC(=O)O)cc3)c(C#N)cc2c1	13	16	-1	83*	1	-3	89*	57*
C/C=C/c1cccc(-c2nc(C(=O)NC3CCCC3)cc3c2[C@@H](CCO)N(S(=O)C(C)(C)C)C3)c1 (stereo partly specified)	-20	-9	1	0	nt	-14	nt	nt
